Screening data as filed in PubChem.
Compounds with a hit are over-represented: about 5.9% of the library has one in this group of screens.
KB-3-1 tox: kills parental KB-3-1 adenocarcinoma cells. KB-3-1 viability, CellTiter-Glo ATP luminescence, 72 h. Potency, µM (top dose mostly 46.1 µM), actives largely listed as cytotoxic. 1.4% of 400,000 active. AID 1347075; note: % is set by controls: 0 for no effect and ±100 for the full control effect; nearly all actives have a fitted effect of over 60% in size
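Screening of KB-3-1 cells (DMEM, 10% FBS, phenol-red free) ran from lowest to highest compound concentration; after 72 h at 37 °C viability was read luminescently and curves fitted.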
HepG2 viability: HepG2 cytotoxicity, counter-screen for TGF-b inhibitors | HepG2 CAGA-GFP viability, ATP luminescence, 18 h | Potency, µM (top dose mostly 46.1 µM), inactives show at the top dose activity change, negative = cytotoxicity, actives largely listed as cytotoxic | 0.76% of 410,000 active | AID 588856
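CellTiter-Glo luminescence gave cytotoxicity after 18 hours at 37 degrees C. The cells were HepG2 CAGA-GFP in 1% FBS DMEM, stimulated with 500 pg/mL TGF-beta after compound addition. %Activity was normalised to no-cell wells (complete cell-killing) and DMSO (no toxicity), and curves were fitted and classified.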
ATXN2 expr inh: reduces ATXN2 reporter expression in HEK-293 cells | HEK-293 ATXN2-luciferase reporter, luminescence, 24 h | Potency, µM (top dose mostly 57 µM), inactives show at the top dose activity change, negative = inhibition, actives largely listed as inhibitors | 0.72% of 360,000 active | AID 1745845; note: % is set by controls: 0 for no effect and ±100 for the full control effect; nearly all actives have a fitted effect of over 55% in size
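qHTS (up to 57 uM final) was run with 24 h compound exposure of reporter cells at 37 °C. Each well was multiplexed: SteadyGlo luminescence measured ATXN2-luciferase expression after a fluorogenic Gly-Phe-AFC viability readout (25 uM final).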
KB-V1 cytotox: kills drug-selected multidrug resistant KB-V1 cells; 3.4% of 400,000 active; Potency, µM (top dose mostly 46.1 µM), usual class: cytotoxic; KB-V1 MDR cells viability, CellTiter-Glo, 72 h; note: % is set by controls: 0 for no effect and ±100 for the full control effect; nearly all actives have a fitted effect of over 60% in size
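Drug-selected KB-V1 cells, grown in DMEM lacking phenol red with 10% FBS, receive compound titrations; after three days at 37 degrees C, surviving cell ATP is quantified by CellTiter-Glo luminescence and responses normalized and curve-fitted.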
S2 tox: viability counter-screen for ATXN expression inhibitors; S2 cells (HEK-293 line with an ATXN2-luciferase reporter) viability, CellTiter-Fluor protease fluorescence, 24 h; 0.49% of 400,000 active; Potency, µM (highest dose often 56.7 µM), actives largely listed as cytotoxic; note: nearly all actives have a fitted effect of over 40% in size
TGFb SMAD3 inh: TGF-b pathway inhibition; AID 588855; Potency, µM (top dose mostly 46.1 µM), for inactives: at the highest dose activity, negative = inhibition, usual class: inhibitors; 1.2% of 410,000 active; HepG2 CAGA-GFP TGF-b/SMAD3 reporter, GFP fluorescence, 18 h; TGF-beta stimulated, 500 pg/mL final; note: % is set by controls: 0 for no effect and ±100 for the full control effect; nearly all actives have a fitted effect of over 65% in size
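First, reporter cells (HEPG2 CAGA-GFP) rested 2 h at 37 degrees C. Next, compounds were pinned in and TGF-beta added to 500 pg/mL final. After 18 h, GFP was imaged per cell and summed per well.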
* marks the source's active call; other numbers are inactive results; i = inactive; ? = inconclusive; / = no result given; ! = repeats disagree. Calls come from the whole dose curve; as a rule, active = well fitted curve in the direction sought with a large enough effect; inconclusive = small, poorly fitted or top-dose-only effect, or another doubt; inactive = no such curve, though single readings can be large; an effect the other way counts as inactive or inconclusive. Potency is the fitted concentration of half-maximal effect.

SMILES	KB-3-1 tox	HepG2 viability	ATXN2 expr inh	KB-V1 cytotox	S2 tox	TGFb SMAD3 inh
O=C(c1cccs1)N1CCN(Cc2ccccc2)CC1	i	-7%	5%	i	i	5%
O=[N+]([O-])c1ccc2c(c1N1CCCCC1)=NC1(CCCCC1)[N+]=2[O-]	i	-58%	-21%	i	?	-18%
Cc1onc(-c2ccccc2Cl)c1C(=O)Nc1cccc(-c2nc3ncccn3c2C)c1	i	-8%	1%	8.2µM*	i	?
CCCc1cc(=O)[nH]c(SCC(=O)c2c(N)n(C3CC3)c(=O)[nH]c2=O)n1	16µM*	-55%	-16%	i	i	-22%
NC(=S)N/N=C/c1c(O)c(Br)cc2oc3c(c12)CCCC3	21µM*	-4%	?	?	i	?
CC(=O)n1cc(C=O)c2ccccc21	?	0%	/	?	/	44%
CCO[C@@H]1OC(C(=O)NCc2nc3ccccc3[nH]2)=C[C@H](C2CC2)[C@H]1CCCO	5.2µM*	-4%	-5%	i	?	-13%
COc1ccc2nc(C)cc(Nc3ccc(C)cc3)c2c1	i	-7%	-2%	i	i	-9%
CN(c1ccc(O)cc1)c1nc(O)c(C2=c3ccccc3=NC2=O)s1	i	-24%	/	i	28µM*	?
O=C(CN1CCN(S(=O)(=O)c2ccccc2)CC1)Nc1ccccc1C(=O)NC1CC1	i	9%	-1%	6.5µM*	i	1%
COc1ccc(CN=C2NN=C(c3ccc(Cl)cc3)CS2)cc1	i	10%	32%	i	i	-11%
Cc1cccn2c(=O)c(C(=O)NC3CCCCC3C)c(O)nc12 (stereo not given)	?	-17%	-2%	16µM*	i	11%
O=C(N/N=C/c1cn(-c2cccs2)nc1-c1ccccc1)c1ccccc1O	i	-47%	0%	?	?	11µM*
COc1ccc(C2CC(=O)c3c([nH]c(C(=O)OCc4ccccc4)c3C)C2)cc1 (stereo not given)	i	-1%	-14%	?	i	0%
COc1cc(C2=NOC(C(=O)Nc3ccc(C)cc3)C2)cc(OC)c1OC (stereo not given)	i	-9%	-21%	i	i	-18%
Cc1c(NC(=O)C(C)OC(=O)c2cc(-c3cccc4ccccc34)nc3ccccc23)c(=O)n(-c2ccccc2)n1C (stereo not given)	i	-22%	-4%	9.2µM*	i	-28%
COc1ccc(C2CC(c3ccc(Cl)cc3)=NN2c2ccc(S(N)(=O)=O)cc2)cc1 (stereo not given)	?	18µM*	0%	i	/	?
O=C(CSc1nc2ccccc2c(=O)n1-c1ccccc1)NCc1ccco1	?	6%	4%	13µM*	?	11%
CCOC(=O)C(/C(C)=N/NC(=O)C1CC1c1ccccc1)C(C)C (stereo not given)	i	6%	-7%	16µM*	i	-7%
c1ccc2c(Nc3nc(N4CCOCC4)c4ccccc4n3)cccc2c1	?	-39%	?	?	i	25µM*
Cc1cccc(CN2C(=O)c3ccccc3Sc3ccc(C(=O)NCc4ccco4)cc32)c1	/	-11%	/	/	/	?
Cc1cccc(Cn2c(Sc3nc(C)cs3)nc3c2c(=O)[nH]c(=O)n3C)c1	i	-6%	4%	4.1µM*	?	-18%
COc1ccc(C(=O)Nc2ccc3nc(SCC(=O)N4CCCC4)sc3c2)cc1	/	-14%	/	/	/	0%
O=C(Nc1cccc(N2CCC(NCc3cnn(-c4ccccc4)n3)CC2)c1)c1cccnc1	/	/	/	/	i	/
COc1cccc(N2C(=O)CSC23C(=O)N(Cc2ccccc2F)c2ccccc23)c1 (stereo not given)	i	-17%	-20%	?	i	-8%
SMILES	KB-3-1 tox	HepG2 viability	ATXN2 expr inh	KB-V1 cytotox	S2 tox	TGFb SMAD3 inh
O=C1Nc2ccccc2-n2nnnc2C1N1CCN(c2ccc(C(F)(F)F)cn2)CC1 (stereo not given)	?	/	/	21µM*	/	/
COc1ccc(C(=O)NC(=S)Nc2cccc(S(=O)(=O)N3CCOCC3)c2)cc1	5.8µM*	-24%	-28%	5.2µM*	i	0%
Cc1ccc(CC#N)c(-c2c(CC#N)ccc(C)c2C)c1C	i	4%	/	?	i	-3%
O=C(Nc1c(Cl)cc([N+](=O)[O-])cc1Cl)c1cc(Cl)cc(Cl)c1O	18µM*	-53%	/	?	/	3.2µM*
COCCn1c(SCC(=O)N(C(C)C)C(C)C)nnc1-c1cc2ccccc2cc1O	i	-19%	-2%	?	i	-12%
CC(=O)c1ccc(NC(=O)Nc2nnc(-c3ccncc3)s2)cc1	i	/	/	i	/	/
O=[N+]([O-])c1ccc(O)c(C2=NNC(c3ccccc3F)C2)c1 (stereo not given)	?	-38%	?	?	i	13µM*
CCOc1ccc(CCNS(=O)(=O)c2cc(Br)cc3c2N(C(C)=O)CC3)cc1OCC	/	-7%	/	/	/	-9%
Cc1nn(-c2ccccc2)c2c1cc1c(=O)[nH]c(=O)nc-1n2-c1cccc(Cl)c1	i	4%	9%	i	i	-10%
COc1ccc(NC(=O)c2oc3c(c2C)-c2nn(Cc4ccccc4Cl)cc2CC3)cc1OC	/	-10%	/	/	/	?
CC1Cc2ccccc2N1C(=O)c1ccc(N2CCCCC2)c([N+](=O)[O-])c1 (stereo not given)	i	-36%	3%	13µM*	i	?
N#Cc1ccc(/C=C2/C=Cc3ccccc32)cc1	i	5%	/	i	/	-20%
CC(C)N(C(=O)[C@H]1C[C@H](CC(=O)NCCC2=CCCCC2)C(=O)N2CCc3c([nH]c4cc(-c5ccco5)ccc34)[C@]12C)C(C)C	23µM*	-4%	?	?	?	?
COc1ccc(C2c3[nH]c4ccccc4c3CCN2C(=O)c2ccc(=O)n(C)n2)c(F)c1 (stereo not given)	i	-25%	79%	i	i	0%
CC1(C)NC(=O)N(CCCCOc2ccc3ccccc3c2Cl)C1=O	?	-30%	73%	21µM*	i	-5%
CCn1c(CN2CCOCC2)nc2cc(NC(=O)c3cccc([N+](=O)[O-])c3)ccc21	i	-15%	-9%	i	i	-30%
COc1ccc(-c2cnc3c(NC=O)cc(-c4ccccc4OC)cn23)cc1OC	0.18µM*	-28%	18µM*	1.2µM*	i	?
